The test concerns VDR:RXRa (NR concentration 270 nM, RXRa partner concentration 90 nM). The test can be described thus: PBM binding z-score (relative to random genomic background probes); higher = stronger binding; sequences stand for … in GC…GCGATTGACAGCGTAGAATGAAGG
The method, then: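 Protein-binding microarray (Agilent 4x180K custom design, double-stranded 60-nt probes: 5' GC cap, 34-nt variable region, 24-nt constant primer region; full probe sequence given). Purified or IVT nuclear receptor:RXRα heterodimers (3:1 NR:RXRα, mostly 270:90 nM) or homodimers were incubated for 1 h in PBS with 2% milk and no ligand, then detected with Alexa488 antibodies. Fluorescence from o1-orientation probes (~5 replicates averaged) was converted to z-scores against 500 random hg19 background probes. Variable regions are seed direct-repeat (DR0–DR5) sites, all their single-nucleotide variants and half-site ablations.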
With CATCGGAGGACAACAGGAGGTCAGAGCTGCCAGA, the PBM binding z-score was 2.21.

TAGACAGGGTCAAAGGCCAGAGTACGAATGTCGA: the PBM binding z-score amounted to 4.73.

GCTGCTAGGTCACGTTGGTCAGCTAACGGGTACG registered a PBM binding z-score of 2.29.

For the sequence CCTATTAGTAGACCATAAGGGCAACCGAAGCTCG, the PBM binding z-score was determined as 0.553.

ATCTCTAGGTAACGATAGTTCAGTGAATGCAAAT had a PBM binding z-score of 0.643.

Sequence GTTAGTTGGTCAGTAAAAGGTCACACACCGGTCG yielded a PBM binding z-score of 4.28.

Take CCTTACGGGTCACTGCAGGTTATAGCATCGGAGT: the PBM binding z-score was found to be 4.19.

Sequence GCGACTGGGGCATCAGCAGGTTACCCTAACTTAA returned a PBM binding z-score of -0.249.

In turn, CGAACTAGGTCAAGGACATTGAATCTCCGCACGC came in with a PBM binding z-score of 1.73.

ATCTCTAGGCAAAGATAGTTCAGTGAATGCAAAT had a PBM binding z-score of -0.11.

Turning to TCTCGGAGGACACGAAAGGTCAAAGCTCGACATC, the PBM binding z-score stood at 4.67.

TCGAGTAGGTTAGCAATGGGGCATTCAGCTTTCT registered a PBM binding z-score of -0.142.

As for GCTATTAGATGAAAGGGCAACCGAATGATTCTCG, the PBM binding z-score amounted to 0.125.

Consider ATATGTAGGTTAGCTGGGGTCGTTCAGACTAGGC, for which the PBM binding z-score came to 4.67.

On to TCTTGTAGGTCAACAGGAGGTTAAGAAAGATCGA, for which the PBM binding z-score came out at 3.79.

Regarding ACAGACAGGTGATGAAGGTAACACAGGCTATCAT, the PBM binding z-score came out at 0.561.

On to CCGAGTAGGTTATGGGGAATTCAGGCAACGGTGA, for which the PBM binding z-score was 0.0968.

For ATCTCTAGGTAAAGATAGTTCAGTGTATGCAAAT, the PBM binding z-score came out at 0.93.

ATATGTAGGTTAACGGTCATTCAGGTTGGTTCGC gave a PBM binding z-score of 2.32.

Sequence ACTAGTTGGTCAGCTGAGGTCACGCACAATTCGG displayed a PBM binding z-score of 5.09.

For the sequence TTCCCAAGGTGAGCTGAGGTCGTTGATCCAACTC, the PBM binding z-score turned out to be 4.13.

Sequence CCTTACGGGTCACGAAGTTATAGCACGACGAGCG gave a PBM binding z-score of 3.91.

TCATATAGGTAAATGCTAGGTGAAAGTTCGATCT came in with a PBM binding z-score of 1.22.

The sequence ATCTCTGGGTAACCAAGTTCAGTGAATGCCGAAC returned a PBM binding z-score of 4.32.

For the sequence CCAGACAAGTGAGAAGGTAACTCAGCCTCGATTA, the PBM binding z-score worked out at 0.143.

CGTCCAAGGTCATGGTCAGTGAAAGAGACTCGAA returned a PBM binding z-score of 4.3.

TCTGCCAGGTCAACGATGGTCAGCTAATCTGCTA came in with a PBM binding z-score of 2.49.

TCTTGTAGATCAGCTGGTTAAGAAAGCTGGCCAA showed a PBM binding z-score of -0.152.

ACAGACACGTGATGAAGGTAACTCAGGCTATCAT registered a PBM binding z-score of 0.0575.

Regarding GCTGCTAGGTCAAGTTGGTCAGCTAACGGGTACG, the PBM binding z-score came out at 2.17.

Take TATACAGGGTCAAAGGCCAGACTACGAATGTCGA: the PBM binding z-score is 4.68.

TTACCAAGCTGAGCTGAGGTCGTTGATCCAACTC displayed a PBM binding z-score of 0.877.

The sequence ACAGACAGGTGAGTGAAGGTAACGCAGCTGGACG registered a PBM binding z-score of -0.28.

Consider AATACATGGTCATCGTAGGCCAGAGTACGCACAG, for which the PBM binding z-score is 0.347.

For the sequence CGCCCAAGGTCAAGGTCAGTGAAAGAGACTCGAA, the PBM binding z-score was 4.61.

For TCGAGTAGGTTAGGGGCAATCAGAATGGCGTCGA, the PBM binding z-score is 0.363.

CCTTACGGGTCACGATGTTATAGCACGACGAGCG showed a PBM binding z-score of 3.73.

AGAATGAGGTTATACGCAGATCAGGGAAGAAAGT showed a PBM binding z-score of 1.35.

Consider CGTCCAAGGTCAAGGTCAGTAAAAGAGACTCGAA, for which the PBM binding z-score turned out to be 4.65.

For the sequence CAAACTCGGTCACGAAAGGTCAAAGTCGAATGAC, the PBM binding z-score came out at 5.86.
